Values joined by “and” are separate entries in the source; they are usually repeats but may differ in a detail not shown here. Identical values can stand only once. Counter-ions that a name gives are not always drawn.
System: FLX1 + dox-induced PRKAR1A G325D
Test: difference in log2 fold change of viability vs plate median (dox-induced PRKAR1A G325D minus uninduced); higher = compound less effective when PKA is inhibited
Details: concentration: not stated (2 or 5 uM); 5 days
Experimental: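 For each plate a log2 fold change vs the plate median was derived, and the values without dox were subtracted from those with dox, averaged over three biological replicates.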

Row | SMILES | difference in log2 fold change of viability
1 | CS(=O)(=O)CCNCc1ccc(-c2ccc3ncnc(Nc4ccc(OCc5cccc(F)c5)c(Cl)c4)c3c2)o1 [Lapatinib] | 0.129
2 | CCn1c(=O)c(-c2ccc(-c3cncs3)cc2Cl)cc2cnc(Nc3ccc(N4CCN(C)CC4)cc3)nc21 | -0.943
3 | CNc1nc(Nc2cnn([C@H]3CCN(C4COC4)C[C@@H]3F)c2Cl)ncc1C(F)(F)F | -0.177
4 | COC(=O)c1ccc2c(c1)NC(=O)/C2=C(\Nc1ccc(N(C)C(=O)CN2CCN(C)CC2)cc1)c1ccccc1 [Nintedanib (BIBF 1120)] | -4.27
5 | COCCOc1ccc2c(c1)ncn2-c1ccc2cccc(N3CCC(N)CC3)c2n1 | -0.262
6 | Cc1c(NC(=O)OC[C@@H]2COCCN2)cn2ncnc(Nc3ccc4c(cnn4Cc4cccc(F)c4)c3)c12 | -0.034
7 | CCN(CC)CCNC(=O)c1c(C)[nH]c(/C=C2\C(=O)Nc3ccc(F)cc32)c1C [Sunitinib Malate] | -0.043
8 | CNC(=O)c1cc(COc2nnc(Nc3ccc(Cl)cc3)c3ccoc23)ccn1 [Telatinib] | 0.0582
9 | COc1cc(Nc2ncc(F)c(Nc3ccc4c(n3)NC(=O)C(C)(C)O4)n2)cc(OC)c1OC [R406 (free base)] | -0.334
10 | Oc1ccc(-c2nc(-c3ccc(F)cc3)c(-c3ccncc3)[nH]2)cc1 | 0.0143
11 | Cn1sc(=O)n(Cc2ccccc2)c1=O | 0.221
12 | CC(C)(C)c1cnc(CSc2cnc(NC(=O)C3CCNCC3)s2)o1 | 0.0393
13 | O=C(NOCC(O)CO)c1cc(Br)c(F)c(F)c1Nc1ccc(I)cc1F (stereo not given) | -1.06
14 | Cc1cnc(-c2cnc(NCCNc3ccc(C#N)cn3)nc2-c2ccc(Cl)cc2Cl)[nH]1 | -0.0854 and -0.119
15 | CC(=O)Nc1cccc(-n2c(=O)n(C3CC3)c(=O)c3c(Nc4ccc(I)cc4F)n(C)c(=O)c(C)c32)c1 | -0.368
16 | CO[C@H]1C[C@@H]2CC[C@@H](C)[C@@](O)(O2)C(=O)C(=O)N2CCCC[C@H]2C(=O)O[C@H]([C@H](C)C[C@@H]2CC[C@@H](O)[C@H](OC)C2)CC(=O)[C@H](C)/C=C(\C)[C@@H](O)[C@@H](OC)C(=O)[C@H](C)C[C@H](C)/C=C/C=C/C=C/1C [Rapamycin (Sirolimus)] | -0.339
17 | CC1=C(C(=O)Nc2cc3cn[nH]c3cc2F)C(c2ccc(C(F)(F)F)cc2)CC(=O)N1 (stereo not given) | 0.418
18 | N#C/C(=C\c1ccc(O)c(O)c1)C(=O)NCc1ccccc1 [AG-490 (Tyrphostin B42)] | -0.0065
19 | O=c1cc(N2CCOCC2)oc2c(-c3ccccc3)cccc12 | 0.224
20 | Oc1cccc(-c2nc(N3CCOCC3)c3oc4ncccc4c3n2)c1 | 0.496

Row | SMILES | difference in log2 fold change of viability
21 | CS(=O)(=O)c1cccc(CNc2nc(Nc3ccc4c(c3)CCC(=O)N4)ncc2C(F)(F)F)c1 | -0.0481
22 | CC[C@@H]1C(=O)N(C)c2cnc(Nc3ccc(C(=O)NC4CCN(C)CC4)cc3OC)nc2N1C1CCCC1 | 0.0323
23 | CC(=O)Nc1nc(C)c(-c2ccc(Cl)c(S(=O)(=O)NCCO)c2)s1 | 1.62
24 | O=C1Nc2ccc(I)cc2/C1=C/c1cc(Br)c(O)c(Br)c1 | 1.35
25 | O=C(NC1CCNCC1)c1n[nH]cc1NC(=O)c1c(Cl)cccc1Cl | 0.272
26 | Cc1cc(Nc2cc(CN3CCOCC3)c3nc(C)c(Cc4ccc(Cl)cc4F)n3n2)n[nH]1 | -1.14
27 | CO[C@H]1C[C@@H]2CC[C@@H](C)[C@@](O)(O2)C(=O)C(=O)N2CCCC[C@H]2C(=O)O[C@H]([C@H](C)C[C@@H]2CC[C@@H](OCCO)[C@H](OC)C2)CC(=O)[C@H](C)/C=C(\C)[C@@H](O)[C@@H](OC)C(=O)[C@H](C)C[C@H](C)/C=C/C=C/C=C/1C [Everolimus (RAD001)] | -1.32
28 | CNCc1ccc(-c2cc(-c3nc(-c4ccc(S(=O)(=O)C(C)C)cc4)cnc3N)on2)cc1 | -0.00074
29 | Cc1cc(N2CCOCC2)cc2[nH]c(-c3c(NC[C@@H](O)c4cccc(Cl)c4)cc[nH]c3=O)nc12 | -1.17
30 | NC1(c2ccc(-c3nc4ccn5c(=O)[nH]nc5c4cc3-c3ccccc3)cc2)CCC1 | 0.0391
31 | Cc1cc(Nc2cc(N3CCN(C)CC3)nc(/C=C/c3ccccc3)n2)n[nH]1 | -0.0361
32 | COc1cc(Nc2ncc3c(n2)-c2ccc(Cl)cc2C(c2c(F)cccc2OC)=NC3)ccc1C(=O)O [Alisertib (MLN8237)] | -0.903
33 | Cc1ccc(C(=O)Nc2ccc(CN3CCN(C)CC3)c(C(F)(F)F)c2)cc1C#Cc1cnc2[nH]ncc2c1 [GZD824 Dimesylate] | 0.11
34 | O=C(Cc1ccc(-c2ccc(OCCN3CCOCC3)cc2)cn1)NCc1ccccc1 | 0.213
35 | Nc1cc(C(F)(F)F)c(-c2cc(N3CCOCC3)nc(N3CCOCC3)n2)cn1 [Buparlisib (BKM120, NVP-BKM120)] | 0.841
36 | CC(C)c1cnn2c(NCc3ccccc3)cc(NCCCCCCN)nc12 | -0.0617
37 | N#Cc1c(O)c2c(-c3ccc(-c4ccccc4O)cc3)csc2[nH]c1=O | 0.134
38 | N[C@@H]1CCCN(c2c(/C=C3\SC(=O)NC3=O)cccc2-c2ccccc2)C1 | 0.132
39 | CC1(COc2ccc3c(c2)ncn3-c2ccc3cccc(N4CCC(N)CC4)c3n2)COC1 | -0.0241
40 | CN1CC[C@H](c2c(O)cc(O)c3c(=O)cc(-c4ccccc4Cl)oc23)[C@H](O)C1 [Flavopiridol HCl] | 0.222

Source: the supplement of paper PMC9925115
